Assay outcomes: PubChem BioAssay, National Center for Advancing Translational Sciences (NCATS)
In the library only some 6.2% were active in any assay of this set; here they are far more common.
VP16 counter – Gal4-VP16 reporter inhibition counter-screen | Drosophila S2 Gal4-VP16 UAS-luciferase, luminescence, 20 h | Potency, µM (top dose mostly 53.6 µM), without a hit: at the top dose activity, negative = inhibition, usual class: inhibitors | hit rate 3.5% among 310,000;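 note: Gal4-VP16 expression switched on by copper sulfate through the metallothionein promoter; nearly all actives have a fitted effect of over 50% in size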
RORgamma inh – blocks mouse ROR gamma transcriptional activity. hit rate 5.4% among 310,000. Drosophila S2 Gal4-RORgamma UAS-luciferase reporter, 20 h. Potency, µM (doses to about 53.6 µM), for inactives: at the highest dose activity change, negative = inhibition, hits mostly inhibitors. P51450; note: nearly all actives have a fitted effect of over 60% in size
Target sequence (P51450 whole entry, looked up, the tested form may be a part): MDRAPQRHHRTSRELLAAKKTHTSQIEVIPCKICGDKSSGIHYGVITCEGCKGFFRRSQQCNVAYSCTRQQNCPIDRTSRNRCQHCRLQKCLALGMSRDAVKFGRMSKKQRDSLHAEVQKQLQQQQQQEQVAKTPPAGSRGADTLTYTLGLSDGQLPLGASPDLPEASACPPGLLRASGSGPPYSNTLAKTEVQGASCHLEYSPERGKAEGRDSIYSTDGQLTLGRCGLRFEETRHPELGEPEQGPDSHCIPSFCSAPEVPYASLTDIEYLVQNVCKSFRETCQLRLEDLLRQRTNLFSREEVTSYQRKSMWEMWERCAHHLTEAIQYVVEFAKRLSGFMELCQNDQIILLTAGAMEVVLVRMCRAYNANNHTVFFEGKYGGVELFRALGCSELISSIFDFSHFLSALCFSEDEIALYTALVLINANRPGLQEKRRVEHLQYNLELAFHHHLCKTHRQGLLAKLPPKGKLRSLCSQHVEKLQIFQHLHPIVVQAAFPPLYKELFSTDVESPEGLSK
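Luciferase reporter read in Schneider cells carrying Gal4-RORγ (mouse) and UAS-Photinus luciferase; cells given compound 1 h before 700 uM copper sulfate induction, then incubated 20 h at ambient temperature.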
KinaseGlo FLuc – counter-screen: inhibitors of Kinase-Glo firefly luciferase; Q27757; Kinase-Glo luciferase, ATP luminescence, 8 min; Potency, µM (doses to about 38.3 µM), without a hit: top-dose activity change, negative = inhibition, hits mostly inhibitors; hit rate 0.28% among 200,000; AID 1379; note: nearly all actives have a fitted effect of over 60% in size
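Compound is pinned into ATP-containing buffer (10 uM ATP, imidazole pH 7.2, 7 mM MgCl2). Kinase-Glo luciferase reagent is then added. Light output is recorded following an 8-min room-temperature incubation.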
* hit, by the source's call; ? = inconclusive; . = no result given; [ ] = remark or other dose. Calls come from the whole dose curve; as a rule, active = well fitted curve in the direction sought with a large enough effect; inconclusive = small, poorly fitted or top-dose-only effect, or another doubt; inactive = no such curve, though single readings can be large; an effect the other way counts as inactive or inconclusive. % is set by controls: 0 for no effect and ±100 for the full control effect; potency is the fitted concentration of half-maximal effect.

SMILES | VP16 counter | RORgamma inh | KinaseGlo FLuc
C/C(=N\Nc1ncc(Cl)cc1Cl)c1ccc2c(c1)OCO2 | ? | 7.1µM* | 0%
c1ccc2c(c1)CC/C2=N/Nc1nc2ccccc2[nH]1 | 5.6µM* | 1.1µM* | -3%
Cc1cc(NC(=O)Nc2cccc(C(F)(F)F)c2)no1 | 3% | 21% | -1%
CCN(c1ccccc1)S(=O)(=O)c1ccc(C(=O)N(CCCN(C)C)c2nc3cc4c(cc3s2)OCO4)cc1 | ? | -43% | .
O=C(Nc1ccc2c(c1)CCC2)c1cccc(F)c1 | -27% | 24% | -22%
Cc1ccc2nc3c(cc2c1)c(NC(=O)c1ccccn1)nn3CC(C)C | 5µM* | 1.8µM* | 1%
CCOc1cc(CNc2ccc(N3CCCCC3)cc2)cc(Br)c1OCC(=O)NC(C)(C)C | -27% | -33% | -3%
C=CCN=C1NN=C(c2cc(C)n(CCOC)c2C)CS1 | -83% | 1µM* | -28%
O=c1cc(-c2c(F)c(F)c(F)c(F)c2F)oc2ccccc12 | ? | 7.9µM* | -1%
Cc1cc(C(=O)O)ccc1N/C=C1\CCCC(C)C1=O (stereo unspecified) | 3.5µM* | 3.5µM* | -6%
S=C1NC[C@H](c2ccccc2)N1CCCCC1CCCCC1 | 3.2µM* | 0.45µM* | .
CCCCOC(=O)c1ccc(NC(=S)NC(=O)c2c(Cl)cnn2CC)cc1 | 18µM* | 7.1µM* | -7%
COc1ccc(-c2nnc(SCC(=O)Nc3ccc(Cl)cc3)n2C)cc1 | -9% | -24% | 2%
O=C(Cc1ccc(Cl)cc1)Nc1ccccc1N1CCN(C(=O)c2ccccc2)CC1 | -18% | -29% | .
COc1cc(NC(=S)NC(=O)CC(C)C)ccc1NC(=O)c1cc2ccccc2o1 | ? | ? | 0%
Cc1cc(O)c(-c2cc(O)c(C)cc2O)cc1O | ? | 7.1µM* | -16%[7.66 µM]
CCCCNC(=S)NNC(=O)c1csc(C(C)C)c1 | ? | 7.9µM* | 0%
CCN1C(=NCCCCO)N[C@@H](c2ccccc2)C(C(=O)OC)=C1C | -2% | 2% | .
CCOc1cccc(C(=O)NC(=S)Nc2ccc(N3CCN(CC)CC3)cc2)c1 | ? | 11µM* | 0%
COc1cccc(/C=N/NC(=S)NCc2ccco2)c1OC | ? | 3.5µM* | .
CCN1CCN(C(c2ccccc2)c2sc3nc(C)nn3c2O)CC1 (stereo unspecified) | 8% | -16% | .
Oc1cccc(NC(=S)N=Nc2c(O)[nH]c3ccc(Br)cc23)c1 | -7% | -40% | .
Cc1cc(NCCO)nc(-n2nc(C)cc2C)n1 | 20µM* | 6.3µM* | .
COc1ccc(-n2c(=S)[nH]c3cc(C(=O)Nc4ccccc4OC)ccc3c2=O)c(OC)c1 | 4.5µM* | 1.6µM* | .
Cc1ccc(S(=O)(=O)N(C)CC(=O)OCC(=O)N2CCN(c3ccccc3)CC2)cc1 | -1% | -18% | -1%
SMILES | VP16 counter | RORgamma inh | KinaseGlo FLuc
CC(C)c1ccc(/C=N/n2cnnc2)cc1 | -4% | 19% | .
CCN(CC)CCCNC(=O)c1cc(-c2ccccc2)c(N2CCCCC2)s1 | 1% | -22% | .
Cc1ccc(/C=N/NC(=O)c2nnn(-c3nonc3N)c2CNc2ccccc2)cc1 | -11% | -36% | .
O=c1cc(-c2cccc(O)c2O)oc2ccccc12 | -15% | -36% | 0%
Cc1cc(C(=O)N/N=C/c2cc(Br)ccc2OC(=O)c2ccccc2)n[nH]1 | 3%[0.365 µM] | ? | 1%
C#CCNC(=O)C1=C[C@@H](c2ccc(Br)cc2)C[C@@H](OCCCCO)O1 | 6% | 30% | .
CCSc1nnc(NC(=O)CSc2c(Cl)cccc2Cl)s1 | -24% | 11µM* | -1%
Cc1nn(CC(=O)Nc2ccc3nc4n(c(=O)c3c2)CCCC4)c(C)c1[N+](=O)[O-] | 22% | 13% | .
O=C(CNC(=O)c1cccc(Br)c1)NCCc1nc2ccccc2[nH]1 | 3% | 13% | -4%
CCN(CC)C(=O)c1ccc(-c2ccccc2)cc1 | -2% | 31% | -5%
Cn1c(=O)c2c(ncn2Cc2nnc(N)s2)n(C)c1=O | -3% | 32% | -3%
Cc1ccc(CNC(=O)c2ccccc2-n2cnnn2)cc1 | 0% | 11% | .
Clc1ccc(SCc2csc(N3CCOCC3)n2)cc1 | -1% | 32% | .
COc1ccc(-n2c3c(c(=O)[nH]c2=O)C(NS(=O)(=O)c2ccc(Cl)cc2)(C(F)(F)F)C(=O)N3)cc1 (stereo unspecified) | -4% | 11% | .
C=CCN(CC=C)S(=O)(=O)c1ccc(NC(=S)NC(=O)/C=C/c2ccc(C)cc2)cc1 | ? | 10µM* | -2%
CC12CC3CC(C)(C1)CC(C(=O)NC(=S)N1CCOCC1)(C3)C2 | 2.8µM* | 1.1µM* | -4%
S=C(Nc1ccc(Nc2ccccc2)cc1)Nc1ccccn1 | 2.5µM* | 0.71µM* | -3%
COc1cc(C(=O)Nc2ccc(-c3nnc(-c4ccco4)o3)cc2)cc(OC)c1OC | -5% | 27% | -2%
COCCCNC(=S)N/N=C/c1ccc(O)cc1 | -11% | 13µM* | .
COc1ccc(CNc2ncnc3cc(OC)c(OC)cc23)cc1 | -3% | ? | 0%
CCC(=O)Nc1nnc(SCC(=O)NCCc2ccc(OC)c(OC)c2)s1 | -4% | -3% | 0%
O=C1CCC2(CC1)NC(=O)N(c1ccccc1)N2 | 6% | -12% | -3%
CCOC(=O)c1ccc(Cl)c(NC(=O)c2cccnc2)c1 | -9% | 14% | 4%
CCn1c(C(C)NS(=O)(=O)c2ccc(Cl)cc2)n[nH]c1=S (stereo unspecified) | 0% | -31% | .
S=c1[nH]nc(C2CC2)n1Cc1ccco1 | 4% | -16% | 15%
SMILES | VP16 counter | RORgamma inh | KinaseGlo FLuc
COc1cc(C)cc2c(-c3c(O)cc(O)c4c3C[C@H](C)N[C@@H]4C)cc(-c3cc(-c4c(O)cc(O)c5c4C[C@H](C)N[C@@H]5C)c4cc(C)cc(OC)c4c3O)c(O)c12 | . | . | -4%[7.66 µM]
Oc1c(N=NC(=S)Nc2ccccc2F)c2ccccc2n1Cc1ccccc1Cl | 6.3µM* | 2.2µM* | -1%
O=C(/C=C/c1c(F)cccc1Cl)NCc1ccc2c(c1)OCO2 | -5% | -15% | .
CC1CCc2nc3ccccc3c(C(=O)OCC(=O)NC3CCS(=O)(=O)C3)c2C1 (stereo unspecified) | 7% | 0% | -1%
Cn1cc(Cl)c(C(=O)NC2CCCCCC2)n1 | 24% | -4% | -5%
CCOc1ccc(NC(=S)NNC(=O)c2ccc(Br)cc2)cc1 | -4% | -27% | 2%
O=C1CCCC/C1=N\Nc1ccc(C2CCCCC2)cc1 | -11% | -14% | .
O=C(O)COc1ccccc1/C=N/NC(=O)c1cc2ccccc2cc1O | 3% | -12% | .
Nc1c(C(=O)Nc2ccc(Cl)cc2)sc2nc(N3CCOCC3)c3c(c12)CCCC3 | 1% | -2% | .
O=C(/C=C/c1ccccc1)c1cc(Br)ccc(=O)c1O | ? | ? | 14%
